Bioassay records: PubChem BioAssay, Broad Institute
In the library only some 3.1% were active in any assay of this set; here they are far more common.
C2C12 statin: suppressors of statin myotoxicity in C2C12 myotubes, primary screen, cell-based, single point, plate reader. C2C12 myotubes + simvastatin, ATP luminescence, 48 h; scaled: DMSO 0, geranylgeraniol control 100. rescue of ATP level, % at 7.49 µM. 330,000 tested, 0.78% active. AID 602340, 2012;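 active = mean ATP rescue above about 67%, or every replicate alone reaching that limit, limit read from the data, passing the limit was not always enough; inconclusive = no clear call, values can overlap the other calls; inactive = mean under the limit and some replicate under it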;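 note: myotubes were challenged with 10 µM simvastatin during compound exposure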
miR122 inh: miR-122 Renilla sensor signal increase in Huh7, primary screen, miR-122 inhibitor project, cell-based, single point, plate reader | activation (reporter increase), % at 12.5 µM | Huh7 miR-122 Renilla luciferase sensor, 48 h; neutral wells = 0, positive control = 100 | 340,000 tested, 0.3% active;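 active = mean replicate activation score at least 90 and every replicate individually at or above 90; inconclusive = only one of the two criteria met; inactive = neither criterion met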;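 note: higher luciferase means less miR-122 activity so hits act as miR-122 inhibitors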
Env fusion inh: inhibitors of HIV-1 Env-driven cell-cell fusion, primary screen, HeLa-JRFL effector, CEM21 target cells, luciferase. inhibition, % at 12.3 µM. 360,000 tested, 1.1% active. AID 651610, 2012;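 active = mean replicate inhibition score of at least 50 and every replicate individually at or above 50; inconclusive = only one of the two criteria met; inactive = mean below 50 and not all replicates reaching 50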;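 note: 0% = plate neutral controls and 100% = maraviroc near 300 nM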
EWS-Fli block: EWS/Fli-driven NR0B1 reporter inhibitors, primary screen, A673 cells, NR0B1 luciferase, luminescence, MLPCN library. viability-normalised. inhibition, % at 12.6 µM. 350,000 tested, 0.67% active. AID 651661, 2012;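 active = mean inhibition of at least 50% after viability correction, with every replicate also passing that limit; inconclusive = mean reaches 50% but only one of two replicates passes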;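 note: firefly luciferase signal divided by Alamar Blue viability fluorescence both relative to DMSO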
INS-1E GSIS act: GLuc luminescence reporter in INS-1E cells, primary screen for activators of glucose-dependent secretion of insulin. INS-1E GLuc reporter insulin secretion, 2-3 h. activation, % at 16.6 µM. AID 743287, 2014. 370,000 tested, 0.61% active;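 active = lowest replicate activation of at least 40%, so every replicate reaches that level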;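 note: 0% = median of neutral control wells and 100% = median of IBMX positive control wells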
PAX8 inh HTS: inhibitors of PAX8-driven TPO luciferase reporter, primary screen, RMG-I cells, single concentration. 360,000 tested, 1.2% active. inhibition, % at 12.6 µM. SteadyGlo, 24 h;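 active = mean replicate inhibition at least 60% with every replicate also reaching 60%; inconclusive = only one of the two criteria is met; inactive = mean below 60% and not all replicates reaching 60%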;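 note: luciferase light reporting Pax8 driven TPO promoter activity; plate controls were median of neutral control wells for no effect and mitoxantrone controls for full effect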
Active calls of the source: *; ? = inconclusive; · = not tested or not shown; [ ] = another dose, or the depositor's remark.

SMILES | C2C12 statin | miR122 inh | Env fusion inh | EWS-Fli block | INS-1E GSIS act | PAX8 inh HTS
C[C@@H]1CN([C@@H](C)CO)C(=O)c2cccc(NS(=O)(=O)c3ccc(F)cc3)c2O[C@@H]1CN(C)Cc1ccc(C(F)(F)F)cc1 | 4.7 | -1.4[16.7 µM] | 57.8*[16.7 µM] | 10.3 | -11.1 | 36.5
O=C(Nc1nc2cc3c(cc2s1)OCCO3)C1=COCCO1 | -67.4 | -1.4 | 64.0* | 89.3* | -3.7 | 94.0*
CN(C)c1ccc(/C=C2\SC(=O)N(CCc3nnc(N)s3)C2=O)cc1 | · | · | 23.0 | 82.3* | 3.7 | 50.0
COc1cc2c(cc1OC)[C@@]13ON=C(c4ccc(OCCO)cc4)[C@@H]1CCN3CC2 | · | · | 11.9[16.7 µM] | -15.5 | · | ·
N#CC1=C(N)Oc2cc(N)ccc2C1c1ccsc1 (configuration not stated) | · | · | -19.8 | · | 10.4 | -1.9
O=C(NNc1ncnc2sccc12)c1ccc(Cl)cc1 | 9.6 | -9.5 | -1.5 | 8.9 | -1.5 | 23.3
Cc1cccc(N(C)S(=O)(=O)c2ccc(-c3cnc(C4CC4)o3)cc2)c1 | -37.0 | · | -118.8 | 58.1* | -21.0 | 98.9*
O=C1N(c2ccccc2)c2ccccc2C1(O)C(F)(F)F (configuration not stated) | 14.0 | · | 12.0 | -12.6 | -2.6 | 12.2
CC(=O)C1=C(O)C(=O)N(Cc2ccco2)C1c1ccccc1F (configuration not stated) | · | · | 4.0 | 4.2 | -10.6 | 3.3
C[C@H](CO)N1C[C@H](C)[C@@H](CN(C)C(=O)Nc2ccc(-c3cccs3)cc2)OCc2cnnn2CCCC1=O | -9.2 | -4.8[16.7 µM] | · | -7.6 | 0.8 | 58.1
CC1CC(C)CN(S(=O)(=O)c2ccc(NC(=O)c3ccc(=O)[nH]c3)cc2)C1 (configuration not stated) | -26.2 | 102.3* | · | 63.7* | -7.8 | 39.5
Cn1c(=O)c(C(=O)NNC(=O)c2ccccc2F)c(O)c2ccccc21 | · | 1.2 | 13.6 | 5.5 | 18.0 | 20.8
C[C@H]1CCCCO[C@H](CN(C)C(=O)C2CCCCC2)[C@@H](C)CN([C@@H](C)CO)C(=O)c2cc(NC(=O)Nc3ccc(F)cc3)ccc2O1 | · | -6.3[16.7 µM] | 7.1[16.7 µM] | 9.1 | -12.1 | 84.6*
Nc1ccc2c(S(=O)(=O)O)cccc2c1S(=O)(=O)O | 102.3* | -4.8 | · | 4.2 | 2.9 | 12.3
CCc1ccc(NC(=O)C2CCCN(S(=O)(=O)c3cccs3)C2)cc1 (configuration not stated) | -34.0 | -0.7 | -0.8 | 17.7 | 7.6 | 6.4
COc1cc(N)c(Cl)cc1NC(=O)c1ccccc1 | 4.1 | -40.1 | -44.0 | · | · | -0.5
CCS(=O)(=O)Nc1ccc2c(c1)C(=O)N(C)C[C@H](OC)[C@@H](C)CN(C(=O)C1CCC1)[C@H](C)CO2 | -2.2 | · | 61.0*[16.7 µM] | -5.7 | 3.6 | -5.6
O=C1c2ccccc2C(=O)N1CSc1nnc(Nc2ccccc2)s1 | · | -6.4 | -9.6 | -3.4 | -0.5 | -2.4
O=C(Nc1ccc(N2CCN(C(=O)c3ccccc3)CC2)c(Cl)c1)c1ccco1 | 121.9* | 67.4 | · | · | · | ·
COCCNC(=O)C[C@H]1C=C[C@@H](NS(=O)(=O)c2ccc(C)cc2)[C@H](CO)O1 | -4.0 | · | -7.3[16.7 µM] | -7.9 | -9.2 | 5.0
COc1ccc(N(Cc2cc3cc(OC)ccc3[nH]c2=O)S(=O)(=O)c2ccc(NC(C)=O)cc2)cc1 | -0.2 | 18.0 | 17.5 | · | 12.2 | 91.1*
CC(C)CC(NS(=O)(=O)c1ccc2c(c1)oc(=O)n2C)C(=O)NC1CCCc2ccccc21 (configuration not stated) | -0.7 | -1.0 | 58.2* | -1.7 | -1.2 | 0.1
COc1cc(/C=N/NC(=O)CCn2c3ccccc3c3ccccc32)cc(OC)c1OC | · | · | -2.0 | 0.0 | 11.1 | 8.9
CN1CCN(C(=O)C[C@H]2CC[C@@H]3[C@@H](COc4ccc(NC(=O)C5CCCCC5)cc4C(=O)N3C)O2)CC1 | -4.4 | -1.7[16.7 µM] | 15.0[16.7 µM] | -4.4 | 3.5 | 8.3
COc1cccc(Nc2nc(-c3sc(NC(=O)c4ccco4)nc3C)cs2)c1 | -31.2 | · | 66.2* | 9.1 | -6.0 | 8.4
SMILES | C2C12 statin | miR122 inh | Env fusion inh | EWS-Fli block | INS-1E GSIS act | PAX8 inh HTS
Cc1cccc(Nc2nnc(-c3ccc(C(=O)N4C[C@H]5C[C@H](C4)c4cccc(=O)n4C5)cc3)c3ccccc23)c1 | 113.5* | -2.7 | · | · | · | ·
O=C(CCl)N(CCc1ccccc1)CCc1ccccc1 | 7.0 | -20.0 | 11.0 | 59.1* | -12.3 | -21.3
C[C@@H](O)C#Cc1cnc2c(c1)C(=O)N([C@@H](C)CO)C[C@H](C)[C@H](CN(C)Cc1ccccn1)O2 | 10.7 | -3.0[16.7 µM] | 8.7[16.7 µM] | -6.6 | 11.6 | ·
COc1cc(C(=O)OCCN2CCOCC2)ccc1O | 108.5* | -1.6 | · | · | · | ·
COC(=O)c1ccc(NCc2c(O)ccc(O)c2Br)cc1Cl | 1.4 | 31.2 | -119.2 | 72.3* | -2.5 | 6.0
CC(=O)c1cc(C#N)c(SCCC(C)C)nc1C | -10.9 | -1.3 | · | -11.6 | 4.2 | ·
CSc1ncccc1C(=O)NCc1ccc(C)cc1 | · | 7.7 | · | · | 4.6 | ·
CCc1nc2c(OCc3ccc(C(F)(F)F)cc3)cccn2c1N(C)C(=O)c1ccc(OC)cc1 | -11.1 | -3.2 | 21.1 | 6.0 | -41.6 | 20.4
Cn1cnc([N+](=O)[O-])c1S(=O)(=O)Oc1ccc(Cl)cc1 | -187.0 | · | -9.2 | 63.8* | 54.2 | 110.3*
COc1cccc(S(=O)(=O)Nc2ccc3c(c2)[C@H]2C[C@H](CC(=O)NCCc4ccccc4)O[C@H](CO)[C@H]2O3)c1 | -5.7 | 3.4[16.7 µM] | 24.4[16.7 µM] | 7.2 | -39.1 | 14.3
O=C(Nc1ccc(Cl)c(Cl)c1)N[C@@H]1CC[C@H](CCn2cc(C3CCCCC3)nn2)O[C@H]1CO | -6.1 | · | 36.8[16.7 µM] | 25.2 | -35.9 | 113.2*
CCCCN(CCCC)C(=O)C1(P(=O)(c2ccccc2)c2ccccc2)CCC1 | -9.6 | -13.7 | 60.3* | 25.8 | -29.6 | 12.5
Cc1c(Cl)cccc1NC(=O)CCCn1cnc([N+](=O)[O-])n1 | 11.5 | 251.2* | -10.1 | 0.0 | 4.2 | 1.6
O=C(CC1CC1)N1[C@@H](CO)[C@@H](c2ccccc2)C12CN(Cc1cc(F)ccc1F)C2 | · | · | · | -4.8 | -1.2 | ·
CCOc1ccc(S(=O)(=O)Nc2cc(SCC(=O)O)c(O)c3ccccc23)cc1 | 34.5 | · | 3.7 | 5.1 | -6.6 | 53.3
CN1CCN(C(=O)C[C@@H]2CC[C@@H]3[C@H](COC[C@H](O)CN3C(=O)Nc3cc(Cl)cc(Cl)c3)O2)CC1 | 12.6 | 2.5[16.7 µM] | · | 3.1 | -5.9 | -10.1
CC(=O)N(C)C[C@H]1Oc2ncc(C#Cc3ccccc3F)cc2C(=O)N([C@@H](C)CO)C[C@@H]1C | 19.7 | -2.8[16.7 µM] | 5.2[16.7 µM] | -12.0 | -8.0 | ·
COc1ccc2c(COC(=O)CNC(=O)C34CC5CC(CC(C5)C3)C4)cc(=O)oc2c1 | · | -7.4 | · | 5.4 | -17.7 | 121.5*
